Active and inactive are the calls of the source.
Assays:
[1] = optical density shifts of acrAB sulA E. coli – strain DRC41, OD650, 48 h, E. coli filamentation inducer project, primary screen (AID 1152); settings: higher = more signal, called active from +8 up or from −8 down;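 also: E. coli MC1000 strain DRC41 lacking acrAB efflux pump and sulA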
[2] = probe aLefty1 binding on compound microarray – biochemical, small-molecule microarray, 635/667 nm fluorescence, primary screen (AID 1153); settings: higher = more signal;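 also: score merges spot fluorescence with signal-to-noise ratio from the scanned slide images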
[3] = plasmodial surface anion channel blockers, osmotic lysis – cell-based, P. falciparum Indochina, OD700, 1 h, primary screen (AID 1154); settings: P. falciparum Indochina infected RBC osmotic lysis, higher = more signal, called active from +8 up or from −8 down
[4] = plasmodial surface anion channel blockers, osmotic lysis – cell-based, P. falciparum Indochina, OD700, 2 h, primary screen (AID 1155);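 also: lysis reports solute entry through the parasite surface anion channel PSAC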; settings: P. falciparum Indochina infected erythrocytes, higher = more signal, called active from +8 up or from −8 down
[5] = changes in parasitized red cell lysis, either direction – P. falciparum Indochina, OD700, 3 h, PSAC antagonist project, primary screen (AID 1156); settings: P. falciparum-infected erythrocytes, osmotic lysis, higher = more signal, called active from +8 up or from −8 down
[6] = plasmodial surface anion channel blockers, osmotic lysis – cell-based, P. falciparum Indochina, OD700, 18 h, primary screen (AID 1157); settings: P. falciparum Indochina infected erythrocytes, osmotic lysis OD700, 18 h; higher = more signal, called active from +8 up or from −8 down
[7] = S6 kinase pathway phospho-S6 level changes – cell-based, A549, cytoblot, luminescence, serum-stimulated, primary screen (AID 1158); settings: 5 h, higher = more signal;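 also: serum-stimulated A549 lung adenocarcinoma cells; signal is phosphorylated S6 detected by cytoblot immunostaining with HRP secondary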
[8] = biological target: NADPH oxidase 2 (Homo sapiens) (UniProt P04839); assay: compounds shifting NOX2 Amplex Red fluorescence – cell-based, HEK293-NOX2, PMA-stimulated, NOX inhibitor project, primary screen (AID 1159); settings: 45 min, higher = more signal, called active from +8 up or from −8 down; also: test concentration not given here
NADPH oxidase 2 (Homo sapiens), sequence (P04839 whole entry, looked up): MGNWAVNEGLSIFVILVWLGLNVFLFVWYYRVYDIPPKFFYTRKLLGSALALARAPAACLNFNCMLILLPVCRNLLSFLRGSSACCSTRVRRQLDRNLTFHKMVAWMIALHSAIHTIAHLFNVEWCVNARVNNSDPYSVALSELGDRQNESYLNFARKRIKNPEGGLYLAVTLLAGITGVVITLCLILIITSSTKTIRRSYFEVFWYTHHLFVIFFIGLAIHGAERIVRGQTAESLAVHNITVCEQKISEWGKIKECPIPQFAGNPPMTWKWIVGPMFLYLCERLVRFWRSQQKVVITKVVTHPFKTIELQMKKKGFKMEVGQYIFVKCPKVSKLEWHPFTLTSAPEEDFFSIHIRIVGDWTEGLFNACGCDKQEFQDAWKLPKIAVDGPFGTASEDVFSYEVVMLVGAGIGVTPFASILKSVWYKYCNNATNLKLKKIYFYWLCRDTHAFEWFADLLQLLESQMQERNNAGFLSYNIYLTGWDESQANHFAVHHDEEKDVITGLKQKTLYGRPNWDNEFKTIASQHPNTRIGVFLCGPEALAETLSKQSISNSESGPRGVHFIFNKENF

[9] = biological target: NADPH oxidase 4 (Homo sapiens) (UniProt Q9NPH5); assay: compounds shifting NOX4 Amplex Red fluorescence – cell-based, HEK293-NOX4, tetracycline-induced, NOX inhibitor project, primary screen (AID 1160); settings: HEK293-NOX4, Amplex Red H2O2 fluorescence, 45 min; higher = more signal, called active from +8 up or from −8 down
NADPH oxidase 4 (Homo sapiens), sequence (Q9NPH5 whole entry, looked up): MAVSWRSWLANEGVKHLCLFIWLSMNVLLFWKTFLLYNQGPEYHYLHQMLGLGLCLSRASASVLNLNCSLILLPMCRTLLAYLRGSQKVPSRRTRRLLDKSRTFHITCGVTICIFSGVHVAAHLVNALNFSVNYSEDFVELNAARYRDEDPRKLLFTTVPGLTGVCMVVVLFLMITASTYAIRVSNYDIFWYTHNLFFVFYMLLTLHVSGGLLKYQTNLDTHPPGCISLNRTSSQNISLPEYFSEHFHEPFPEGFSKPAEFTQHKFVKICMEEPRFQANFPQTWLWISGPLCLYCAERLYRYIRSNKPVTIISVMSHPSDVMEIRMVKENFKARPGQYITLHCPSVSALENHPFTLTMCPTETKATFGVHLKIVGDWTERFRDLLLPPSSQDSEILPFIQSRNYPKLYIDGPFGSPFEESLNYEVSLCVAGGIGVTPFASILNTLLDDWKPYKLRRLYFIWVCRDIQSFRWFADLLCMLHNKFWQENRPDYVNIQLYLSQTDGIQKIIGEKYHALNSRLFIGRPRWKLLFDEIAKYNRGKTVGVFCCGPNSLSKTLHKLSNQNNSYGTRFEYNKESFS

[10] = biological target: NADPH oxidase 5 (Homo sapiens) (UniProt Q96PH1); assay: compounds shifting NOX5 Amplex Red fluorescence – cell-based, HEK293-NOX5, NOX inhibitor project, primary screen (AID 1161); settings: HEK293-NOX5, ionomycin, 45 min, higher = more signal
NADPH oxidase 5 (Homo sapiens), sequence (Q96PH1 whole entry, looked up): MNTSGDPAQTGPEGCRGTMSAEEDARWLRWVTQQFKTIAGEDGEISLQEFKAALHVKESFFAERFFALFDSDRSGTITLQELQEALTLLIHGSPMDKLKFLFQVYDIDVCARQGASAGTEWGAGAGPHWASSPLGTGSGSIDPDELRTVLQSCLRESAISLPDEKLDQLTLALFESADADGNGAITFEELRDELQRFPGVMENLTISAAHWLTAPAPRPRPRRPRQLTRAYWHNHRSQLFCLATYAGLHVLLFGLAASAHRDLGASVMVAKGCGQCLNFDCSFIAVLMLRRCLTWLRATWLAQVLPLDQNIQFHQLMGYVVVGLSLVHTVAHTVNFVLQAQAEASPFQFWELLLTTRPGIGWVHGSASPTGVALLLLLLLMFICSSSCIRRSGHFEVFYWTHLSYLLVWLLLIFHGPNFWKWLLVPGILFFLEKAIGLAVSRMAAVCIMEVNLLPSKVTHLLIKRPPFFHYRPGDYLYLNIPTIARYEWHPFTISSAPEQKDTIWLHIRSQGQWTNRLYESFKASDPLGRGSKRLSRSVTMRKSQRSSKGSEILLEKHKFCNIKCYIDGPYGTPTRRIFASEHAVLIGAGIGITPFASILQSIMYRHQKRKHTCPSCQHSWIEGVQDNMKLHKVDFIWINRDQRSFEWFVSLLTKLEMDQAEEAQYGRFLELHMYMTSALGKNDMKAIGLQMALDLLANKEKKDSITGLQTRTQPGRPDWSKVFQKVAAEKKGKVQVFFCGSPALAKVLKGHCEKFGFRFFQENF

[11] = compound effects on lung adenocarcinoma cell viability – A549, calcein-AM fluorescence, 48 h, basal, profiling panel (AID 1162); settings: higher = more signal; also: test concentration not given here
[12] = compound effects on differentiated 3T3-L1 adipocyte viability – cell-based, 3T3-L1 adipocytes, calcein-AM fluorescence, 48 h, basal, profiling panel (AID 1163); settings: 3T3-L1 adipocytes viability, higher = more signal; also: test concentration not given here
[13] = compound effects on hepatocellular carcinoma cell viability – HepG2, calcein-AM fluorescence, 48 h, basal, profiling panel (AID 1164); settings: higher = more signal; also: test concentration not given here
[14] = compound effects on multiple myeloma cell viability – MM1S, calcein-AM fluorescence, 48 h, basal, profiling panel (AID 1165); settings: higher = more signal;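 also: viability of MM1S multiple myeloma cells under basal unstimulated conditions; test concentration not given here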
[15] = calcein-AM signal in unstimulated myeloma cells – cell-based, calcein-AM fluorescence, 48 h, PK04 Diversity Set, profiling panel (AID 1166); settings: RPMI8226 myeloma viability, higher = more signal;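 also: cells grown under basal conditions without added stimulus; test concentration not given here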
[16] = JC-1 mitochondrial signal, unstimulated HepG2 cells – cell-based, JC-1 fluorescence, 24 h, 100 nL compound, profiling panel (AID 1167); settings: HepG2 mitochondrial potential, higher = more signal; also: test concentration not given here
[17] = JC-1 mitochondrial signal, unstimulated adipocytes – cell-based, JC-1 fluorescence, 3T3-L1 adipocytes, 24 h, 100 nL compound, profiling panel (AID 1168); settings: JC-1 mitochondrial fluorescence, higher = more signal, called active from +8 up or from −8 down; also: test concentration not given here
[18] = JC-1 mitochondrial signal, unstimulated myeloma cells – cell-based, JC-1 fluorescence, RPMI8226, 24 h, 100 nL compound, profiling panel (AID 1169); settings: JC-1 mitochondrial potential fluorescence, higher = more signal; also: test concentration not given here
[19] = JC-1 mitochondrial signal, unstimulated MM1S myeloma – cell-based, JC-1 fluorescence, 24 h, 100 nL compound, profiling panel (AID 1170); settings: MM1S mitochondrial potential, higher = more signal; also: test concentration not given here
[20] = resazurin metabolic signal in A549 cells – cell-based, resazurin fluorescence, 24 h, PK04 Diversity Set, profiling panel (AID 1171); settings: A549 viability, higher = more signal, called active from +8 up or from −8 down; also: test concentration not given here

Row | SMILES | z-score [1] | composite z-score [2] | z-score [3] | z-score [4] | z-score [5] | z-score [6] | z-score [7] | z-score [8] | z-score [9] | z-score [10] | z-score [11] | z-score [12] | z-score [13] | z-score [14] | z-score [15] | z-score [16] | z-score [17] | z-score [18] | z-score [19] | z-score [20]
1 | NC(=O)[C@@H]1[C@H]2C(=O)O[C@H](c3ccccc3)[C@H](c3ccccc3)N2[C@H](c2ccc(O)cc2)[C@@]12C(=O)Nc1ccc(C#CC3=CCCCC3)cc12 | -1.1 (inactive) | 1.47 | 1.78 (inactive) | 1.07 (inactive) | -0.491 (inactive) | 1.27 (inactive) | -0.7 | 0.615 (inactive) | 0.196 (inactive) | -0.325 | -1.42 | -0.0881 | -5.06 | -3.27 | -4.17 | -3.59 | -1.58 (inactive) | -0.88 | -1.94 | -0.274 (inactive)
2 | COc1ccc(-c2cc3c(c(Cc4ccccc4)n2)[Si](C(C)C)(C(C)C)OC3)cn1 | -1.28 (inactive) | -0.0099 | 2.28 (inactive) | 0.139 (inactive) | -0.709 (inactive) | 0.408 (inactive) | 0.0758 | -1.62 (inactive) | -0.121 (inactive) | -2.02 | -0.103 | -0.19 | 0.147 | -0.494 | -1.37 | -0.914 | -1.19 (inactive) | -0.346 | 0.488 | 2.17 (inactive)
3 | CC(C)(C)OC(=O)CC[C@]1(C(=O)NCCN2CCOCC2)COC(c2ccc(OCCCO)cc2)=N1 | 1.04 (inactive) | 0.319 | 18.7 (active) | 2.01 (inactive) | 0.0229 (inactive) | 0.791 (inactive) | -0.395 | -2.08 (inactive) | 0.08 (inactive) | -0.137 | 0.263 | -0.555 | 0.854 | -0.61 | 0.512 | 0.0561 | 0.588 (inactive) | 0.212 | -0.699 | 0.412 (inactive)
4 | CCOC(=O)C1=C[C@@H](C(C)C)N(S(=O)(=O)c2ccc(C)cc2)[C@H]1c1ccccc1F | -1.02 (inactive) | 0.389 | 0.21 (inactive) | 0.668 (inactive) | -0.422 (inactive) | 0.587 (inactive) | -0.851 | 0.173 (inactive) | -0.957 (inactive) | 1.06 | -1.2 | 0.0139 | -0.972 | -0.463 | -1.08 | 0.175 | 0.227 (inactive) | -0.128 | -0.581 | 1.76 (inactive)
5 | C=C(C)[C@@H]1CC=C(C(O)C2C=CC3C(=O)NC(=O)C3N2Nc2ccc(Cl)cc2Cl)CC1 (stereo not given in full) | -2.9 (inactive) | 0.266 | 5.74 (inactive) | 1.4 (inactive) | -0.372 (inactive) | 1.61 (inactive) | -1.02 | -2.38 (inactive) | -6.41 (inactive) | -3.51 | -3.8 | 0.641 | -3.88 | -3.71 | -3.89 | -3.7 | -0.432 (inactive) | -0.934 | -0.944 | -2.76 (inactive)
6 | COC(=O)[C@@]1(Cc2ccccc2)[C@H]2c3cc(C(=O)N4CCCC4)n(Cc4c(CO)[nH]cc(C)c4=O)c3C[C@H]2CN1C(=O)c1ccccc1 | -1.73 (inactive) | -0.0971 | 0.315 (inactive) | 0.32 (inactive) | 1.27 (inactive) | 0.397 (inactive) | -0.289 | 0.562 (inactive) | -0.976 (inactive) | -2.9 | -1.45 | -0.412 | -0.844 | -0.662 | -2.04 | -0.401 | -0.276 (inactive) | -0.797 | -0.444 | 0.739 (inactive)
7 | COCCCNC(=O)[C@@H]1c2ccccc2C(=O)N(Cc2ccccc2OC)[C@H]1c1ccc(CO)cc1 | 0.876 (inactive) | 0.278 | 1.54 (inactive) | -0.0902 (inactive) | 0.591 (inactive) | -0.631 (inactive) | 2.45 | -1.79 (inactive) | -3.52 (inactive) | -5.09 | -0.0798 | 1.02 | -0.429 | 0.528 | -0.447 | 1.59 | -0.588 (inactive) | -0.171 | -0.391 | 1.71 (inactive)
8 | C#CCN1[C@H](/C=C/C2CC2)[C@H](Cc2ccccc2)OC(=O)[C@@H]1Cc1ccccc1 | -0.625 (inactive) | -0.306 | 0.128 (inactive) | 0.224 (inactive) | -0.491 (inactive) | -0.16 (inactive) | 0.0807 | -0.263 (inactive) | -0.367 (inactive) | -1.98 | -0.627 | 0.0556 | -0.0365 | -2.65 | -2.47 | 1.31 | -0.0709 (inactive) | -0.294 | -0.719 | 2.37 (inactive)
9 | C[C@H]1C2[C@H](Cc3ccccc3)NC(=O)[C@]23C(=O)NCC(=O)N2CCC[C@H]2C(=O)NC/C=C/CCC/C=C/C3[C@@H]2O[C@]12C (stereo not given in full) | 1.38 (inactive) | -0.103 | 1.44 (inactive) | -0.0812 (inactive) | 0.391 (inactive) | 0.133 (inactive) | 0.781 | 1.61 (inactive) | -0.66 (inactive) | 1.88 | 0.776 | 1.42 | -0.39 | -0.37 | -0.682 | 0.624 | 0.244 (inactive) | -0.877 | 1.41 | -1.46 (inactive)

— PubChem BioAssay
